Screens as filed in PubChem.
Pol eta inh-1: DNA polymerase eta (human) inhibition; recombinant Pol eta, fluorescent DNA replication assay; Potency, µM (doses to about 114 µM), without a hit: at the highest dose activity change, negative = inhibition, hits mostly inhibitors; actives 1.2% (n = 390,000); AID 588591; further: potency means the concentration at half of the fitted maximal effect; on the % scale 0 is the no-effect control and ±100 the full control effect
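Fluorescent replication assay: 50 nM final substrate added after a 15 min room-temperature compound preincubation with 10 nM enzyme. Signal taken at 0 min and again at 10 min.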
Pol beta inh-1: DNA polymerase beta (human) inhibition. actives 1.3% (n = 340,000). AID 485314. Pol beta primer extension/strand displacement, fluorescence kinetic. P06746. Potency, µM (doses to about 114 µM), for the others: at the top dose activity change, negative = inhibition, actives largely listed as inhibitors; further: potency means the concentration at half of the fitted maximal effect; on the % scale 0 is the no-effect control and ±100 the full control effect
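Curves were derived by four-parameter Hill fits of normalized qHTS data. The kinetic fluorescent primer-extension read was taken at 0 and 10 min after 50 nM substrate, following a 15 min room-temperature preincubation of 10 nM enzyme with compounds.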
POLK inh: blocks human DNA polymerase kappa activity | Q9UBT6 | purified Pol kappa, fluorescent DNA synthesis assay, 10 min | Potency, µM (doses to about 107 µM), for the others: top-dose activity, negative = inhibition, hits mostly inhibitors | actives 0.53% (n = 400,000) | AID 588579; further: potency means the concentration at half of the fitted maximal effect; on the % scale 0 is the no-effect control and ±100 the full control effect
Target sequence (Q9UBT6 whole entry, looked up): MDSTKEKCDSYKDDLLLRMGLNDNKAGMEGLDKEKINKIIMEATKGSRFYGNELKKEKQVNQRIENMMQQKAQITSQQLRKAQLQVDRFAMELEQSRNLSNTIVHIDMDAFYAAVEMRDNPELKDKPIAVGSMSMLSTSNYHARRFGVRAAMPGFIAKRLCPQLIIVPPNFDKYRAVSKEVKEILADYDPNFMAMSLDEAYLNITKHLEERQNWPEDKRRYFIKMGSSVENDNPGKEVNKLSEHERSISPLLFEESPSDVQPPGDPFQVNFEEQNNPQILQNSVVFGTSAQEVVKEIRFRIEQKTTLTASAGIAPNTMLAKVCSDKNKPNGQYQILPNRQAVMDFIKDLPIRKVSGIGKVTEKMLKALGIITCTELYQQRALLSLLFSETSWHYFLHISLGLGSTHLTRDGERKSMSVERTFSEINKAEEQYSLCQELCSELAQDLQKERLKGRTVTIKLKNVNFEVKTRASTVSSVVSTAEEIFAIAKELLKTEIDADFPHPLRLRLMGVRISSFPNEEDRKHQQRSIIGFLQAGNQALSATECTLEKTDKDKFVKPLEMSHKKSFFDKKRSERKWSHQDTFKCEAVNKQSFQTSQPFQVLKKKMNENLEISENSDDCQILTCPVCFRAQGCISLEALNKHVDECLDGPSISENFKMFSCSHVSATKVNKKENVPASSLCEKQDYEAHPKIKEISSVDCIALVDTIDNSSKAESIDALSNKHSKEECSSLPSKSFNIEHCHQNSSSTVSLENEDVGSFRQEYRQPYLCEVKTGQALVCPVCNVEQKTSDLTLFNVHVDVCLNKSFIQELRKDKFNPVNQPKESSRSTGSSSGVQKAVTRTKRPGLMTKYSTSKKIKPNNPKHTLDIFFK
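Readout: fluorescence, taken kinetically at 0 and 10 min. Conditions: 10 nM Pol kappa, 15 min RT compound preincubation, 50 nM substrate final. Controls: enzyme-free buffer wells.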
WRN helicase inh-1: blocks human WRN helicase; Q14191; WRN helicase unwinding, fluorescent forked duplex, kinetic; Potency, µM (titrated, usually from 114 µM), inactives show at the top dose activity change, negative = inhibition, actives largely listed as inhibitors; actives 0.46% (n = 360,000); AID 651768; further: potency means the concentration at half of the fitted maximal effect; on the % scale 0 is the no-effect control and ±100 the full control effect; nearly all actives have a fitted effect of over 55% in size
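WRN at 20 nM final preincubated with compound 15 min at room temperature; reaction started with 100 nM fluorophore/quencher forked duplex oligonucleotide and 2 mM ATP final. Unwinding followed kinetically by red fluorescence (ex 525, em 598 nm).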
FEN1 inh-1: blocks human flap endonuclease 1; actives 0.35% (n = 390,000); Recombinant FEN1 flap cleavage, fluorescence, 15 min; P39748; Potency, µM (top dose mostly 114 µM), for inactives: top-dose activity change, negative = inhibition, most hits filed as inhibitors; further: potency means the concentration at half of the fitted maximal effect; on the % scale 0 is the no-effect control and ±100 the full control effect; nearly all actives have a fitted effect of over 65% in size
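Concentration–response screening of FEN1 (10 nM): 15 min compound preincubation at room temperature, reaction started with 50 nM substrate and read at 0 and 15 min. Corrected, normalized data were fitted by a four-parameter Hill equation.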
POLI inh: DNA polymerase iota (human) inhibition. Potency, µM (titrated, usually from 115 µM), without a hit: top-dose activity, negative = inhibition, actives largely listed as inhibitors. Pol iota fluorescent replication assay, 10 min. actives 1% (n = 390,000). Q9UNA4; further: potency means the concentration at half of the fitted maximal effect
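Fluorescent replication assay read twice, at 0 min and 10 min after adding 50 nM (final) substrate. Enzyme (10 nM) and compounds were first incubated 15 min at room temperature; enzyme-free buffer wells were negative controls.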
Pol beta inh-2: Human Pol beta inhibitor hit validation; shares compounds with Pol beta inh-1; Pol beta primer extension/strand displacement, fluorescence kinetic; Potency, µM, hits mostly inhibitors; actives 87% (n = 250); AID 540280; calls by dose curve; further: potency means the concentration at half of the fitted maximal effect
Klenow counter: Klenow polymerase inhibition, pol beta selectivity check; 250 tested, under 10 active; activity change, negative = inhibition, % at 57.1 µM; AID 540300; Klenow exo- polymerase counter-screen, fluorescent DNA substrate; shares compounds with Pol beta inh-1
HIV RT counter: inhibits HIV-1 reverse transcriptase in counter-screen; activity % (negative = inhibition, positive = activation), % at 57.1 µM; AID 540301; HIV-1 RT polymerase activity, counter-screen; 250 tested, under 10 active; shares compounds with Pol beta inh-1
POLB inh gel: validation of human DNA polymerase beta inhibitors | actives 91% (n = 110) | shares compounds with Pol beta inh-1 | inhibition, % at 10 µM | radiolabeled primer extension gel assay, phosphorimager;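 active means inhibition at 10 µM of 30% or more; inconclusive means no clear call, values can overlap the other calls; inactive means inhibition at 10 µM under 30%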
PGK validate: TbPGK inhibition, hit validation; shares compounds with POLK inh; TbPGK coupled GAPDH assay, Kinase-Glo luminescence; Potency, µM (top dose mostly 57.5 µM), for inactives: at the top dose activity change, negative = inhibition, most hits filed as inhibitors; actives 79% (n = 500); AID 686980; further: potency means the concentration at half of the fitted maximal effect; on the % scale 0 is the no-effect control and ±100 the full control effect; nearly all actives have a fitted effect of over 65% in size
POLI cherry-pick: Inhibitors of human DNA polymerase iota, confirmation; actives 77% (n = 1,500); Pol iota primer extension, TAMRA/BHQ fluorescence; shares compounds with POLK inh; Potency, µM, most hits filed as inhibitors; further: potency means the concentration at half of the fitted maximal effect
Pol eta inh-2: Pol eta (human) inhibition, cherry-pick confirmation. shares compounds with Pol eta inh-1. Pol eta primer extension, TAMRA/BHQ fluorescence, 10 min. Potency, µM, most hits filed as inhibitors. actives 64% (n = 2,600); further: potency means the concentration at half of the fitted maximal effect
FEN1 inh-2: FEN1 inhibition, cherry-pick retest; shares compounds with FEN1 inh-1; FEN1 flap cleavage, TAMRA/BHQ2 fluorogenic DNA substrate; Potency, µM, hits mostly inhibitors; actives 79% (n = 880); further: potency means the concentration at half of the fitted maximal effect; nearly all actives have a fitted effect of over 60% in size
WRN helicase inh-2: WRN helicase inhibition, cherry-pick retest. shares compounds with WRN helicase inh-1. WRN helicase DNA unwinding, fluorescence kinetic. Potency, µM (doses to about 57.1 µM), for inactives: top-dose activity, negative = inhibition, actives largely listed as inhibitors. actives 63% (n = 610). AID 720497; further: potency means the concentration at half of the fitted maximal effect; nearly all actives have a fitted effect of over 65% in size
TO displacement: counter-screen for WRN helicase inhibitors: DNA binding; shares compounds with WRN helicase inh-1; thiazole orange DNA binding displacement, fluorescence; Potency, µM (highest dose often 57.1 µM), for inactives: at the top dose activity change, negative = inhibition, most hits filed as inhibitors; actives 10% (n = 610); AID 720499;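 further: drop in dye fluorescence marks compound binding to DNA; potency means the concentration at half of the fitted maximal effect; on the % scale 0 is the no-effect control and ±100 the full control effect; nearly all actives have a fitted effect of over 60% in size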
BLM helicase inh: blocks human BLM helicase in WRN counterscreen. shares compounds with WRN helicase inh-1. Recombinant BLM helicase DNA unwinding, red fluorescence. Potency, µM (titrated, usually from 57.1 µM), inactives show top-dose activity change, negative = inhibition, usual class: inhibitors. actives 60% (n = 610). AID 720503; further: potency means the concentration at half of the fitted maximal effect; nearly all actives have a fitted effect of over 60% in size
Active calls of the source: *; ? = inconclusive; · = not tested or not shown; [ ] = another dose, or the depositor's remark. An excerpt weighted towards active compounds, which were near 2.4% of everything screened. Unless noted, the call rests on the fitted dose curve; in most records, active means well fitted curve in the direction sought with a large enough effect; inconclusive means small, poorly fitted or top-dose-only effect, or another doubt; inactive means no such curve, though single readings can be large; an effect the other way counts as inactive or inconclusive.

SMILES	Pol eta inh-1	Pol beta inh-1	POLK inh	WRN helicase inh-1	FEN1 inh-1	POLI inh	PGK validate	POLI cherry-pick	others
O=C(Nc1cccc(S(=O)(=O)NC2=NCCC2)c1)c1cc(-c2ccco2)nc2ccccc12	10µM*	3.5µM*	32µM*	?	?	8.9µM*	·	34*	Pol beta inh-2=4.5*;Klenow counter=-39;HIV RT counter=6;Pol eta inh-2=24*;FEN1 inh-2=76*
CC(=O)NC12CC3CC(C1)CC(C(=O)OCC(=O)Nc1ncc(Cl)c(C)c1Cl)(C3)C2	?	?	-35%	?	-11%	?	·	·	Pol eta inh-2=?
Cc1ccc(NC(=O)CN(C)C(=O)c2cccc(-n3cccc3)c2)cc1	2.5µM*	·	18µM*	35µM*	?	8.9µM*	·	15*	Pol eta inh-2=17*;WRN helicase inh-2=7.6µM*;TO displacement=-15%;BLM helicase inh=2.2µM*
N#CC1=C(N)N2C(=C(C#N)C1c1cccc(Br)c1)Nc1ccccc12 (stereo unspecified)	-3%	25%	-2%	-3%	6%	55%	·	·
Cc1cc(C(=O)CCl)c(C)n1Cc1ccco1	?	?	-21%	-13%	-3%	?	·	·
COC(=O)c1ccccc1NC(=O)c1noc2c1CCC2	20µM*	10µM*	?	?	?	20µM*	·	38*	Pol beta inh-2=32*;Klenow counter=-33;HIV RT counter=7;POLB inh gel=73*;Pol eta inh-2=30*;WRN helicase inh-2=17µM*;TO displacement=-20%;BLM helicase inh=4.8µM*
O=C(CSc1ncccc1C(=O)Oc1ccccc1Cl)Nc1ccc(C(F)(F)F)cc1Cl	-14%	2%	-3%[60.1 µM]	·	-15%	7%	·	·
COc1cc(OC)c2c(c1)C(=O)OC2c1cc(OC)c(OC)cc1C (stereo unspecified)	·	·	-5%	·	1%	27%	·	·
CN(C)c1ccc(/C=C/c2ccnc3c2ccc2ccccc23)cc1	·	·	-6%	·	-3%	31%	·	·
O=C(N[C@@H](Cc1ccccc1)C(=O)O)c1ccc(C(F)(F)F)cc1	-3%	-23%	-24%	11%	-4%	20%	·	·
Cc1cc(C(=O)Nc2ccc(S(=O)(=O)Nc3onc(C)c3C)cc2)c(C)o1	-16%	7%	?	-24%[57.1 µM]	25%	?	·	·
O=C(CSc1nc(-c2cccs2)nc2cc(=O)[nH]n12)Nc1cccc(C(F)(F)F)c1	-17%	?	-17%	·	10%	?	·	·
COc1ccc(OC)c(CCNC(=O)Cn2nc(C)c3c(C)n(-c4ccc(C)cc4)nc3c2=O)c1	-18%	?	?	6%[11.6 µM]	?	?	·	·	FEN1 inh-2=?
Cc1nn(-c2ccccc2)c2nc(-c3ccco3)cc(C(=O)O)c12	7.9µM*	14µM*	28µM*	?	?	?	·	·	Pol beta inh-2=25*;Klenow counter=-37;HIV RT counter=?;POLB inh gel=65*;Pol eta inh-2=30*;WRN helicase inh-2=?;TO displacement=-25%;BLM helicase inh=-15%
O=C(C[n+]1ccccc1Br)c1ccc(Cl)cc1	·	·	-11%	·	-19%	-15%	·	·
COc1cc(/C=C2\SC(=S)N(C(C(=O)O)c3ccccc3)C2=O)cc(OC)c1OC (stereo unspecified)	12%	0%	-6%	-15%	-13%	?	·	·
COCCCNC(=O)c1cccn2c(=O)c3cc4ccccc4cc3nc12	?	3%	-12%	-12%	?	18%	·	·	FEN1 inh-2=?
CCc1ccc(C(=O)c2cn(CC(=O)Nc3cccc(OC)c3)c3ccc(OC)cc3c2=O)cc1	40µM*	8.9µM*	89µM*	·	40µM*	13µM*	·	8.4*	Pol eta inh-2=?;FEN1 inh-2=67*;WRN helicase inh-2=19µM*;TO displacement=-6%;BLM helicase inh=4.3µM*
COc1ccc(-c2cc(=O)oc3c(O)c(O)ccc23)cc1	7.9µM*	10µM*	?	13µM*	-13%	?	9.2µM*	67*	Pol beta inh-2=6.3*;Klenow counter=-9;HIV RT counter=17;Pol eta inh-2=?;WRN helicase inh-2=5.4µM*;TO displacement=-5%;BLM helicase inh=3.8µM*
CCOc1ccc(-c2nc(SCC(=O)Nc3ccc(C)c(C)c3)n3[nH]c(=O)cc3n2)cc1	50µM*	3.2µM*	-26%	·	?	?	16µM*	27*	Pol eta inh-2=85*;WRN helicase inh-2=15µM*;TO displacement=9%;BLM helicase inh=3µM*
Nc1ccc2cc3[nH]c4cc(N)ccc4c3nc2c1	4.5µM*	·	16µM*	25µM*	11µM*	8.9µM*	·	19*	FEN1 inh-2=12*
Nc1nc(SCc2ccc(Cl)cc2Cl)nc2nc3c(cc12)CCCC3	?	10µM*	-25%	?	4%	79µM*	·	34*	Pol beta inh-2=35*;Klenow counter=287;HIV RT counter=-4
CCC(C)NC(=O)c1cccc(OCc2c(C)noc2C)c1 (stereo unspecified)	9%	-1%	0%	-32%[57.1 µM]	-3%	15%	·	·
O=C(O)c1ccc(-n2cccc2/C=C2/SC(=O)N(CC(=O)N3CCCC3)C2=O)cc1	1.8µM*	2µM*	7.1µM*	20µM*	40µM*	3.5µM*	5.8µM*	5.3*	Pol eta inh-2=6.7*;WRN helicase inh-2=6.8µM*;TO displacement=6%;BLM helicase inh=3µM*
Oc1ccc(C2=Nn3c(nnc3-c3ccco3)SC2)cc1O	3.2µM*	4µM*	20µM*	11µM*	50µM*	2.2µM*	5.8µM*	27*	Pol eta inh-2=19*;FEN1 inh-2=43*;WRN helicase inh-2=15µM*;TO displacement=-24%;BLM helicase inh=17µM*
